The results in this text go back to ChEMBL document CHEMBL2218924, “A broad activity screen in support of a chemogenomic map for kinase signalling research and drug discovery” (Biochem J, 2013).

The target in assay [1] is T1, cGMP-dependent protein kinase 1 (Homo sapiens) (UniProt Q13976).
T1 sequence (whole entry): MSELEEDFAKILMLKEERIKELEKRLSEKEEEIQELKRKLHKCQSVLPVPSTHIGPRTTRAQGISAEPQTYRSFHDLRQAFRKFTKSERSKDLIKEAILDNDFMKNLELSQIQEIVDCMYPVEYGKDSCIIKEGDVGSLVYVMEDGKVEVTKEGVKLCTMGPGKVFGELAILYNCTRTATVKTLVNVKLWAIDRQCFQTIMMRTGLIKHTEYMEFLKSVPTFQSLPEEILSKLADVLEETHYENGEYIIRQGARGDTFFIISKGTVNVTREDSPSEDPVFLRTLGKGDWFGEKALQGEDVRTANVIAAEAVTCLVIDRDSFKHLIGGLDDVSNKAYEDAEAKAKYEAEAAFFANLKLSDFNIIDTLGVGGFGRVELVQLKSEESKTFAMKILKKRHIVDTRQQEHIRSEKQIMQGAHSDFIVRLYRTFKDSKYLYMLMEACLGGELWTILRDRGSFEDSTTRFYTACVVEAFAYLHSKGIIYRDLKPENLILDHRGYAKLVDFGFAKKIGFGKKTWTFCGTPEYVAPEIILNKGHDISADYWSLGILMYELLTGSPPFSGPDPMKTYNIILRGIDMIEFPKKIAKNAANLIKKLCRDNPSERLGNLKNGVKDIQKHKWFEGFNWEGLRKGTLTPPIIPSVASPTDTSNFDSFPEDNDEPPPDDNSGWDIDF
The following applies: at 1 µM.

Assay [2] deals with T1, cGMP-dependent protein kinase 1 (Homo sapiens). As to conditions: at 10 µM.
For assay [3] the target is unchanged. The following applies: at 1 µM. The source holds these as a separate data set.
The target is the same in assay [4]. As to conditions: at 10 µM. The source holds these as a separate data set.
Assay [5] concerns the target T2, MAP kinase-activated protein kinase 5 (Homo sapiens) (UniProt Q8IW41).
T2 sequence (whole entry): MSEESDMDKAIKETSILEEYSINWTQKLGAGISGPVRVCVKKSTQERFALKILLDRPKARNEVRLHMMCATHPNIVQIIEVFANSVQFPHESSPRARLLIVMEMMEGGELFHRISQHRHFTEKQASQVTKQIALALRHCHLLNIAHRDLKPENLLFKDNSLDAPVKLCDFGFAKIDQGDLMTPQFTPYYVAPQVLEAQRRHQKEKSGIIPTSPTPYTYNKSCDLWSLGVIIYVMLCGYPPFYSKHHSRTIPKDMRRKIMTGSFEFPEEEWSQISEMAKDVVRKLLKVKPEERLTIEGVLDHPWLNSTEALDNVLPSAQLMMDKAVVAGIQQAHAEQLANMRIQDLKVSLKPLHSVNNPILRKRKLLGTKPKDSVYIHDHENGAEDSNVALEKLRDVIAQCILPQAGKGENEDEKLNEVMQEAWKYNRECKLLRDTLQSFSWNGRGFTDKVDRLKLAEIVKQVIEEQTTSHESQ
The following applies: at 1 µM.

Assay [6] concerns the target T2, MAP kinase-activated protein kinase 5 (Homo sapiens). The following applies: at 10 µM.
The target in assay [7] is Serine/threonine-protein kinase N2 (Homo sapiens) (UniProt Q16513). As to conditions: at 1 µM.
Sequence of Serine/threonine-protein kinase N2 (Homo sapiens) (Q16513 whole entry, looked up): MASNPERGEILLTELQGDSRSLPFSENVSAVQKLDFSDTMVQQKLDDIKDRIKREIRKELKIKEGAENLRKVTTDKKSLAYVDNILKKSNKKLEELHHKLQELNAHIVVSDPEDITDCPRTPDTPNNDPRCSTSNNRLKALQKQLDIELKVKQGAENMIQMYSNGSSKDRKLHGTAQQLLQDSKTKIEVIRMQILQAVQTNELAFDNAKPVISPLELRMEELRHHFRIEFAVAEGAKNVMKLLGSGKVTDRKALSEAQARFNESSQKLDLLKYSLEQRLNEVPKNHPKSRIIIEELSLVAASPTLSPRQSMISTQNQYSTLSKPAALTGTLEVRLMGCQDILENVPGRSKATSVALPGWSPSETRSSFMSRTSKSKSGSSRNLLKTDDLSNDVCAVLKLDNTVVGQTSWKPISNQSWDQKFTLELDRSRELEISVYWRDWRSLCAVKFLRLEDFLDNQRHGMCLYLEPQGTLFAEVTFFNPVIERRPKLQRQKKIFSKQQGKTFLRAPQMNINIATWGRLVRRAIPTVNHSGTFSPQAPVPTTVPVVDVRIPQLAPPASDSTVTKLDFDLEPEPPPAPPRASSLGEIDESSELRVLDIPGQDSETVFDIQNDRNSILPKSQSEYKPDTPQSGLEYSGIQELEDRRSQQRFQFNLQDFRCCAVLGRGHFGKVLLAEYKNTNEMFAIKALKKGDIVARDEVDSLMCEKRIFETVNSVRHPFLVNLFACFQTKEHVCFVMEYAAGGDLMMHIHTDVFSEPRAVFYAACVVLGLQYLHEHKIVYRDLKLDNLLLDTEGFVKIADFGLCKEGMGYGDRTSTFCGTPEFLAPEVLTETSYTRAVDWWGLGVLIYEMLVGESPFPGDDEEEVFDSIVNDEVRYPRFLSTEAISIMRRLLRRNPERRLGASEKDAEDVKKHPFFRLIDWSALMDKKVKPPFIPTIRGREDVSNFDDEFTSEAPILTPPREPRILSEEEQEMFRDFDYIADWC
Assay [8] shares this target. The following applies: at 10 µM.
Assay [9] addresses Tyrosine-protein kinase FRK (Homo sapiens) (UniProt P42685). As to conditions: at 1 µM.
Assay [10] has the same target. The following applies: at 10 µM.
The target of assay [11] is T3, Phosphorylase b kinase gamma catalytic chain, liver/testis isoform (Homo sapiens) (UniProt P15735).
T3 sequence (whole entry): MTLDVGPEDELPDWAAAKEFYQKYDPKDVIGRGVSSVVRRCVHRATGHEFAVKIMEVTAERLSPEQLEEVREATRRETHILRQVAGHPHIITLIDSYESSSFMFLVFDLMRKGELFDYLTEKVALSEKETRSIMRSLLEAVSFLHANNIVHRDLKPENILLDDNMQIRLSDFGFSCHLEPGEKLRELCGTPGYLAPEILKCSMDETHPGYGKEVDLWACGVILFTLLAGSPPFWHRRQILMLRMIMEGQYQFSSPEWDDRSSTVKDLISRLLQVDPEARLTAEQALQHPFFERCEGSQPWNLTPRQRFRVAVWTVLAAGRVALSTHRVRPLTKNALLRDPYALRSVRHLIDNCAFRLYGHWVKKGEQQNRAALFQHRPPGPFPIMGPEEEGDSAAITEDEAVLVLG
As to conditions: at 1 µM.

The target in assay [12] is T3, Phosphorylase b kinase gamma catalytic chain, liver/testis isoform (Homo sapiens). The following applies: at 10 µM.
The target of assay [13] is Serine/threonine-protein kinase pim-2 (Homo sapiens) (UniProt Q9P1W9). The following applies: at 1 µM.
Sequence of Serine/threonine-protein kinase pim-2 (Homo sapiens) (Q9P1W9 whole entry, looked up): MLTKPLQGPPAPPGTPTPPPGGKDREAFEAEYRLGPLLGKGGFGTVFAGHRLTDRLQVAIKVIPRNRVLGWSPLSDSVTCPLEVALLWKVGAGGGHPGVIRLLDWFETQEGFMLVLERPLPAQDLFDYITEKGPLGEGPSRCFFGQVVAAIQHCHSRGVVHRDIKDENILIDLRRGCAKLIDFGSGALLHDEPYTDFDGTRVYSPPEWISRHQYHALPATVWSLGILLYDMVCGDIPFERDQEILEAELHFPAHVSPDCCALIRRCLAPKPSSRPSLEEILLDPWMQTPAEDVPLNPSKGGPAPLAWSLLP
Assay [14] has the same target. As to conditions: at 10 µM.
Assay [15] concerns the target Serine/threonine-protein kinase pim-3 (Homo sapiens) (UniProt Q86V86). As to conditions: at 1 µM.
Assay [16] shares this target. As to conditions: at 10 µM.
Assay [17] has as its target Serine/threonine-protein kinase PLK1 (Homo sapiens) (UniProt P53350). The following applies: at 1 µM.
Assay [18] has the same target. As to conditions: at 10 µM.
For assay [19], the target named is Serine/threonine-protein kinase pim-1 (Homo sapiens) (UniProt P11309). The following applies: at 1 µM.
Sequence of Serine/threonine-protein kinase pim-1 (Homo sapiens) (P11309 whole entry, looked up): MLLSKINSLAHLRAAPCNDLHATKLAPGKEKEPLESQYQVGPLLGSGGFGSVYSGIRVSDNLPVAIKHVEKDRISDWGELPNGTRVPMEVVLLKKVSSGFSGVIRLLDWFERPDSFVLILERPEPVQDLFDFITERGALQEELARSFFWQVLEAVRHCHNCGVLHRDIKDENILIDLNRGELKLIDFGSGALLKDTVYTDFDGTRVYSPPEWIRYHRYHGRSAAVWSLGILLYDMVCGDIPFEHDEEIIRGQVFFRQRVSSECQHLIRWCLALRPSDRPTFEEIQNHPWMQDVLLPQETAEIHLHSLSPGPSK
Assay [20] has the same target. As to conditions: at 10 µM.

Sequence of Tyrosine-protein kinase FRK (Homo sapiens) (P42685 whole entry): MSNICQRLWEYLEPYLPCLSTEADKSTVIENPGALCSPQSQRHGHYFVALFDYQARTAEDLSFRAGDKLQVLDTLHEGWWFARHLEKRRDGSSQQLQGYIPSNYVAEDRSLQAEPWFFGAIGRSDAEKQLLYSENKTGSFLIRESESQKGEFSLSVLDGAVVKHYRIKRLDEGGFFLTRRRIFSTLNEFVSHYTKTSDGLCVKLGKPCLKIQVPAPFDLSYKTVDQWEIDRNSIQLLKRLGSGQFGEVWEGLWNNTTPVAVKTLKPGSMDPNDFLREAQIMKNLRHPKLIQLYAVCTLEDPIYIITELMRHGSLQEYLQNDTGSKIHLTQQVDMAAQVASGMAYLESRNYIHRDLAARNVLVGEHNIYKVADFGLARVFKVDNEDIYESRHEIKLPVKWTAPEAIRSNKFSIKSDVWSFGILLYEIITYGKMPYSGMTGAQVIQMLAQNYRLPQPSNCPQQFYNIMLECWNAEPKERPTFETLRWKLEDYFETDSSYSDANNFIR
Sequence of Serine/threonine-protein kinase PLK1 (Homo sapiens) (P53350 whole entry): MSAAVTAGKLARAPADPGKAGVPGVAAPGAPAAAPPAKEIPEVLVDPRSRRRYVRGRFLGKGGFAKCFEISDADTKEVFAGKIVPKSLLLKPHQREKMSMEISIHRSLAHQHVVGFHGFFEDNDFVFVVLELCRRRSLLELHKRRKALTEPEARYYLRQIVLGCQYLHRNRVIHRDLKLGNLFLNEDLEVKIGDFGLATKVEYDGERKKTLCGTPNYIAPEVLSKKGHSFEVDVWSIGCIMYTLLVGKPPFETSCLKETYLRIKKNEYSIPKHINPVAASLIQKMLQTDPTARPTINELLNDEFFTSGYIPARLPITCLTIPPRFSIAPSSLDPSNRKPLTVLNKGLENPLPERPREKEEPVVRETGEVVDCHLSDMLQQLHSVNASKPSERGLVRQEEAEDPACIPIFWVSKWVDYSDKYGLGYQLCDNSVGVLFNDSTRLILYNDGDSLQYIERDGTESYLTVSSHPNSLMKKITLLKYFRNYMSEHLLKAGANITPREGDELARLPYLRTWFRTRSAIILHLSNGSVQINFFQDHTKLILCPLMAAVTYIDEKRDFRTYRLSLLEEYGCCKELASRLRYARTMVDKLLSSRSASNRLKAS

For the molecule `CCN(CC)CCCCN1c2ccccc2Oc2ccc(Cl)cc21`, the residual activity worked out at 113% in [1]; 110% in [2]; 97% in assay [3]; 94% in assay [4]; 96% in assay [5]; 112% in assay [6]. For the same molecule, the residual activity in assay [7] is 107%; in [8] it was 124%; in assay [9] it was 105%; in [10], 119%; in [11], 112%; in assay [12], 122%. For the same molecule, the residual activity in assay [13] worked out at 97%; in assay [14], 125%; in assay [15], 92%; in [16] it was 47%; in assay [17] it was 109%; in assay [18], 76%.

For the molecule `CC(C)n1cnc2c(NCc3ccccc3)nc(NCCCO)nc21`, the residual activity in assay [1] amounted to 89%; in [2] it was 101%; in assay [3] it was 95%; in assay [4] it was 83%; in [5] it was 115%; in assay [6], 115%. Besides, the residual activity in assay [7] is 110%; in [8] it was 99%; in assay [9], 88%; in assay [10] it was 80%; in assay [11] it was 96%; in [12], 75%. For the same molecule, the residual activity worked out at 107% in assay [19]; 75% in [20]; 134% in assay [13]; 87% in assay [14]; 93% in assay [15]; 96% in [16]. Also, the residual activity came out at 89% in [17] and 52% in assay [18].

On to `N#Cc1cnc2cnc(NCc3cccnc3)cc2c1Nc1ccc(F)c(Cl)c1`, for which the residual activity in [1] amounted to 4%; in [2] it was 9%; in assay [5], 78%; in [6], 101%; in assay [7], 4%; in assay [8], 3%. Moreover, the residual activity in assay [9] stood at 28%; in assay [10], 22%; in assay [11] it was 3%; in assay [12], 2%; in [19], 27%; in [20] it was 18%. In addition, the residual activity in assay [13] worked out at 84%; in [14], 63%; in assay [15] it was 97%; in assay [16], 94%.

As to `Cc1ccc(S(=O)(=O)/C=C/C#N)cc1`, the residual activity in assay [1] was 85%; in [2], 99%; in [3], 107%; in [4] it was 92%; in assay [5], 110%; in assay [6], 111%. Also, the residual activity was found to be 90% in assay [7]; 87% in assay [8]; 70% in assay [9]; 82% in assay [10]; 114% in [11]; 111% in [12]. The residual activity in assay [19] worked out at 97%; in [20], 95%; in assay [13], 111%; in [14], 103%; in assay [15], 91%; in assay [16], 102%. Further, the residual activity is 92% in [17] and 102% in [18].

On to `CCN(CC)C(=O)c1ccc(Nc2nc(OCC3CCCCC3)c3nc[nH]c3n2)cc1`, for which the residual activity in [6] amounted to 12%; in assay [7] it was 66%; in assay [8], 12%; in [9], 78%; in [10], 38%; in [19] it was 77%. The residual activity in [20] worked out at 56%; in assay [13], 143%; in assay [17], 78%; in assay [18] it was 66%.

As for `COc1ccc(S(=O)(=O)N(CCO)c2ccccc2CN(C)C/C=C/c2ccc(Cl)cc2)cc1`, the residual activity in assay [1] was determined as 101%; in assay [2] it was 99%; in assay [3] it was 103%; in [4], 86%; in assay [5], 98%; in assay [6], 53%. Moreover, the residual activity in assay [7] turned out to be 95%; in assay [8] it was 69%; in assay [9] it was 100%; in assay [10] it was 125%; in [11] it was 116%; in [12], 83%. Moreover, the residual activity in assay [19] came out at 96%; in assay [20] it was 73%; in [13] it was 143%; in assay [14] it was 137%; in [15], 86%; in assay [16], 82%. The residual activity in assay [17] was 76%; in assay [18], 72%.

Consider `Cc1cc2ncc(-c3ccccc3)nc2cc1C`, for which the residual activity in [1] came to 110%; in assay [2] it was 130%; in assay [3] it was 83%; in assay [4], 94%; in assay [5] it was 101%; in assay [6], 73%. The residual activity in assay [7] came out at 102%; in assay [8], 107%; in assay [9], 105%; in assay [10], 88%; in [11], 94%; in [12] it was 101%. For the same molecule, the residual activity amounted to 97% in [19]; 84% in assay [20]; 126% in assay [13]; 100% in [15]; 96% in [16]; 81% in [17]. Moreover, in [18], the residual activity amounted to 75%.

`CC(=O)c1ccc(N2CCOCC2)cc1O`: the residual activity in assay [5] is 77%; in assay [6], 109%; in assay [7], 100%; in assay [8] it was 109%; in assay [9] it was 109%; in assay [10] it was 99%. For the same molecule, the residual activity in [19] came out at 82%; in assay [20], 87%; in [13] it was 91%; in assay [14], 129%; in assay [15], 96%; in assay [16] it was 91%. Further, the residual activity in [17] is 91%; in [18] it was 68%.
